This is an account of results in PubChem BioAssay.

The viability is a read-out of living cells in per cent, often relative to untreated cells. Usually inhibition stands for the change of the read-out against control, counted positive when it falls.

Activity calls are given as the source filed them. Unless noted, the rule behind the calls is not given here.

Assay [1] has as its system Neuropilin-2 / VEGF-C interaction (human). The assay is described as follows: small molecules blocking Neuropilin-2/VEGF-C interaction – biochemical, microplate binding format, z-score (AID 743281). Particulars: microplate NRP2/VEGF-C binding assay; stronger effect = lower value.
Assay [2] in a line: modulation of C. elegans fzo-1 (AID 1259413).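 Note: fzo-1 mutant C. elegans worms in liquid wells.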 Particulars: C. elegans fzo-1 modulator screen, mean read-out; stronger effect = higher value.
The nature of assay [3]: EMT-state selective cytotoxicity in co-culture – imaging, PC-3E GFP, TEM4-18 mCherry, primary screen (AID 1345086;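 active = compounds killing one labelled cell type while sparing the other, by normalised counts and ratio limits, not self-fluorescent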;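 for all read-outs here: cells exposed to compound for 72 h before imaging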;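 for red/green cell ratio (normalised): normalised mesenchymal count divided by normalised epithelial count so high means epithelial killing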). Particulars: PC-3E GFP / TEM4-18 mCherry co-culture, imaging cell counts, at 1 µM; for red/green cell ratio (normalised): actives lie on both sides, counts scaled to control wells, 1 = unselective.
A short description of assay [4]: P. berghei load reduction in hepatocytes – cell-based, HepG2, luciferase luminescence, HepG2 viability, primary screen (AID 624349; in the data active = parasite load remaining mostly below about 12%, no sharp cut-off; inactive = mostly above about 10%;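 note: 100% = mean of DMSO negative control wells on the same plate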). Particulars: P. berghei liver stage in HepG2, luciferase luminescence, concentration not given here; parasite load remaining: stronger effect = lower value; viability: measured here: HepG2 viability without parasites.
Assay [5] is described as follows: signal quenchers or enhancers, Cy5 substrate/SSB – biochemical, NIH Clinical Collection, E. coli SSB, artefact control for HCV NS3 helicase inhibitor project (AID 743268). Particulars: Cy5-oligo bound E. coli SSB, fluorescence interference.
For assay [6], the system named is Hepatitis C virus NS3 helicase. As to the kind of experiment: blockers of NS3h binding to DNA – biochemical, fluorescence polarization, NIH Clinical Collection, primary screen (AID 743270). Particulars: NS3 helicase binding to Cy5-dT15 DNA, stronger effect = higher value, concentration not given here. (Fluorescence polarisation rises when a labelled molecule tumbles more slowly, as on binding a larger partner.)

For assay [7], the target named is Single-stranded DNA-binding protein (Escherichia coli (strain K12)) (UniProt P0AGE0). As to the kind of experiment: SSB-ssDNA binding inhibitors – biochemical, fluorescence polarization, NIH Clinical Collection, counter-screen for HCV NS3 helicase inhibitor project (AID 743271; in the data active = inhibition above about 28%). Particulars: E. coli SSB-DNA binding, stronger effect = higher value, concentration not given here.

The nature of assay [8]: compounds distorting NS3 helicase fluorescence signal – biochemical, NIH Clinical Collection, artefact control for HCV NS3 helicase inhibitor project (AID 743272).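 Note: HCV NS3 helicase with a Cy5 labelled single stranded DNA probe.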 Particulars: fluorescence interference counterscreen, HCV NS3 helicase assay; stronger effect = lower value. (Counterscreens check selectivity or assay interference.)
The mark [9] stands for this setting: measured here: epithelial PC-3E GFP cell survival.
Where [10] appears, read: measured here: mesenchymal TEM4-18 mCherry cell survival.

Turning to `C#C[C@]1(O)CC[C@H]2[C@@H]3CCC4=CC(=O)CC[C@@H]4[C@H]3CCC21CC` (stereo not given in full), the molecule was classed as inactive in assay [1]. The mean signal in assay [2] is 225 (inactive).

Consider `Cc1ccc(S(=O)(=O)O[C@@H]2CCOC2=O)cc1`, for which, in assay [3], the red/green cell ratio (normalised) is 0.71 (inactive). For the same molecule, the normalised cell number in assay [3] (setting [9]) is 1.41; in assay [3] (setting [10]), 1.01.

Regarding `C#C[C@]1(O)CC[C@H]2[C@@H]3CCc4cc(OC)ccc4[C@H]3CCC21C` (stereo not given in full), in assay [1], the molecule was called inactive. Besides, in assay [2], the mean signal was 241 (inactive).

On to `CC12C=CC(=O)C=C1CC[C@@H]1[C@@H]2[C@@H](O)CC2(C)[C@H]1CC[C@]2(O)C(=O)COC(=O)CCC(=O)O` (stereo not given in full), for which the call in assay [1] was inactive. Besides, in assay [2], the mean signal was 283 (inactive).

Regarding `C[C@@H]1C[C@H]2[C@@H]3C[C@H](F)C4=CC(=O)C(Cl)=CC4(C)[C@@]3(F)[C@@H](O)CC2(C)[C@@]1(O)C(=O)CO` (stereo not given in full), the outcome in assay [1] was inactive. Further, in assay [2], the mean signal is 273 (inactive).

In the case of `CC(=O)O[C@H]1C[C@@H]2CC[C@@H]3[C@H](CCC4(C)[C@H]3C[C@H]([N+]3(C)CCCCC3)[C@@H]4OC(C)=O)C2(C)C[C@@H]1N1CCCCC1` (stereo not given in full), the outcome in assay [1] was inactive. For the same molecule, in assay [2], the mean signal is 285 (inactive).

Turning to `O=C1N[C@H](C(=O)O)CS1`, the parasite load remaining in assay [4] was 95.8% (inactive). In assay [4], this molecule returned a viability of 70.6%. Further, the fluorescence ratio in assay [5] is 1.02 (inactive); in assay [8] it was 0.96 (inactive). The inhibition was -3.56% (inactive) in assay [6] and -3.18% (inactive) in assay [7]. In addition, the z-score in assay [1] is -0.587 (inactive). For the same molecule, the mean signal in assay [2] is 242 (inactive).

Regarding `C=C1OC(=O)[C@]2([C@H](C)C=C[C@H](O)[C@@H]2O)[C@@H]1O`, the red/green cell ratio (normalised) in assay [3] was 0.98 (inactive). The normalised cell number stood at 1 in assay [3] (setting [9]) and 0.99 in assay [3] (setting [10]).

In the case of `C=C1/C(=C\C=C2/CCCC3(C)[C@@H]([C@H](C)CCCC(C)(C)O)CC[C@@H]23)C[C@@H](O)C[C@@H]1O` (stereo not given in full), the molecule was classed as inactive in assay [1]. Moreover, in assay [2], the mean signal was 260 (inactive).

For the molecule `C/C=C1/[C@H]2C=C(C)C[C@]1(N)c1ccc(=O)[nH]c1C2`, the molecule was called inactive in assay [1]. Moreover, the mean signal in assay [2] was 229 (inactive).

For `Cc1ccc(S(=O)(=O)O[C@H]2CCOC2=O)cc1`, the red/green cell ratio (normalised) in assay [3] is 0.92 (inactive). Besides, the normalised cell number in assay [3] (setting [9]) turned out to be 1.16; in assay [3] (setting [10]), 1.06.

For the molecule `N[C@@H](C(=O)N[C@@H]1C(=O)N2C(C(=O)O)=C(CSC3CNNN3)CS[C@H]12)c1ccc(O)cc1` (stereo not given in full) (tested in a mixture with another compound), the result in assay [1] was inactive. The mean signal in assay [2] was 239 (inactive).

For the molecule `C=CC1=C(C(=O)O)N2C(=O)[C@@H](NC(=O)/C(=N/OCC(=O)O)c3csc(N)n3)[C@H]2SC1`, in assay [1], the result was inactive. Moreover, the mean signal in assay [2] is 257 (inactive).

In the case of `C[C@H]1CC[C@@H](C(C)(C)O)CC2=C1CC[C@@H]2C`, the red/green cell ratio (normalised) in assay [3] is 1.27 (inactive). Moreover, the normalised cell number in assay [3] (setting [9]) stood at 0.71; in assay [3] (setting [10]), 0.91.

Take `O=C(O)CNc1ccc(Cl)cc1[N+](=O)[O-]`: in assay [3], the red/green cell ratio (normalised) was 1.05 (inactive). Also, the normalised cell number in assay [3] (setting [9]) came to 1.11; in assay [3] (setting [10]), 1.17.

Turning to `CC(=O)[C@H]1CC[C@H]2[C@@H]3CCC4=CC(=O)CCC4(C)[C@H]3CCC12C` (stereo not given in full), in assay [1], the molecule was called inactive. In assay [2], the mean signal was 279 (inactive).

Regarding `C#C[C@]1(O)CC[C@H]2[C@@H]3CCc4cc(O)ccc4[C@H]3CCC21C` (stereo not given in full), the outcome in assay [1] was inactive. Also, the mean signal in assay [2] is 242 (inactive).

Turning to `COc1cc(CNC(=O)CCCC/C=C\C(C)C)ccc1O`, the parasite load remaining in assay [4] was 83.7% (inactive). The molecule further yielded a viability in assay [4] of 75.2%. Further, the fluorescence ratio is 0.95 (inactive) in assay [5] and 0.9 (inactive) in assay [8]. Besides, the inhibition was -6.73% (inactive) in assay [6] and 1.44% (inactive) in assay [7]. For the same molecule, the z-score in assay [1] was 1.86 (inactive). Besides, the mean signal in assay [2] is 250 (inactive).

As for `CC(=O)O[C@]1(C(C)=O)CC[C@H]2[C@@H]3C=C(C)C4=CC(=O)CCC4(C)[C@H]3CCC21C` (stereo not given in full), the molecule was classed as inactive in assay [1]. In assay [2], the mean signal was 261 (inactive).

For `CC12CCC(=O)C=C1CC[C@@H]1[C@@H]2[C@@H](O)CC2(C)[C@@H](C(=O)CO)CC[C@@H]12` (stereo not given in full), the molecule was called inactive in assay [1]. Further, in assay [2], the mean signal is 250 (inactive).

`CC(=O)OC12CO[C@@H]1C[C@H](O)[C@@]1(C)C(=O)[C@H](O)C3=C(C)[C@@H](OC(=O)[C@H](O)[C@@H](NC(=O)OC(C)(C)C)c4ccccc4)CC(O)([C@@H](OC(=O)c4ccccc4)[C@H]21)C3(C)C` (stereo not given in full): the outcome in assay [1] was inactive. The mean signal in assay [2] is 256 (inactive).

As to `CC12CC[C@@H]3c4ccc(OS(=O)(=O)O)cc4CC[C@H]3[C@@H]1CCC2=O` (stereo not given in full), in assay [1], the molecule was classed as inactive. Besides, in assay [2], the mean signal is 260 (inactive).

Regarding `CC12CC[C@@H]3c4ccc(O)cc4CC[C@H]3[C@@H]1CC[C@@H]2O` (stereo not given in full), the molecule was called inactive in assay [1]. The mean signal in assay [2] was 233 (inactive).

For `C#C[C@]1(O)CC[C@H]2[C@@H]3[C@H](C)CC4=C(CCC(=O)C4)[C@H]3CCC21C` (stereo not given in full), in assay [1], the outcome was inactive. Besides, in assay [2], the mean signal was 249 (inactive).

On to `C=CC[C@@H]1/C=C(\C)C[C@H](C)C[C@H](OC)[C@H]2OC(O)(C(=O)C(=O)N3CCCC[C@H]3C(=O)O[C@H](/C(C)=C/[C@@H]3CC[C@@H](O)[C@H](OC)C3)[C@H](C)[C@@H](O)CC1=O)[C@H](C)C[C@@H]2OC`, for which the outcome in assay [1] was inactive. For the same molecule, the mean signal in assay [2] is 274 (inactive).

Take `CC#C[C@]1(O)CC[C@H]2[C@@H]3CCC4=CC(=O)CCC4=C3[C@@H](c3ccc(N(C)C)cc3)CC21C` (stereo not given in full): in assay [1], the molecule was called inactive. Moreover, the mean signal in assay [2] is 225 (inactive).

For the molecule `COc1cc(/C=C/C(=O)O)cc(OC)c1O`, the red/green cell ratio (normalised) in assay [3] is 1.1 (inactive). Also, the normalised cell number is 1.09 in assay [3] (setting [9]) and 1.2 in assay [3] (setting [10]).

With `OC[C@H]1O[C@@H](n2cnc3c(N[C@H]4CCC[C@@H]4O)ncnc32)[C@@H](O)C1O` (stereo not given in full), the parasite load remaining in assay [4] was 54.4% (inactive). The same molecule returned a viability in assay [4] of 67.3%. Moreover, the values for the fluorescence ratio in assay [5] and in assay [8] were 1.01 (inactive) and 0.98 (inactive), respectively. For the same molecule, the inhibition in assay [6] is -1.09% (inactive); in assay [7] it was -2.76% (inactive). In assay [1], the z-score was -0.495 (inactive). Also, the mean signal in assay [2] was 261 (inactive).
